Source: PubChem BioAssay
“And” between values parts separate entries of the source, which are not always exact repeats. Equal values may be shown once. Results filed as inconclusive are left out. The source made the active and inactive calls.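 The calls were made as follows, unless noted: active = normalized viability below 100% at a tested concentration; inactive = the rest.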

Columns and labels:
[1] = viability loss in pontine glioma line – cell-based, SU-DIPG-XVII, MIPE5.0, CellTiter-Glo, qHTS, dose response (AID 1347060; cut-off not given, nearly all actives have AC50 up to about 26 µM;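 also: cells exposed to compound for 48 hours before viability readout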); settings: CellTiter-Glo ATP luminescence
[2] = viability loss in pontine glioma line – cell-based, SU-DIPG-XIII, MIPE4.0, CellTiter-Glo, qHTS, dose response (AID 1347061; cut-off not given, nearly all actives have AC50 up to about 37 µM;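 also: cells exposed to compound for 48 hours before readout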); settings: CellTiter-Glo ATP luminescence
[3] = viability loss in pontine glioma line – cell-based, JHH-DIPG-1, MIPE4.0, CellTiter-Glo, qHTS, dose response (AID 1347062; cut-off not given, nearly all actives have AC50 up to about 27 µM;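 also: cells exposed to compound for two days before readout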); settings: JHH-DIPG-1 viability, CellTiter-Glo ATP luminescence
[4] = viability loss in pontine glioma line – cell-based, SU-DIPG-IV, MIPE4.0, CellTiter-Glo, qHTS, dose response (AID 1347063; cut-off not given, nearly all actives have AC50 up to about 30 µM;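 also: compound exposure lasted 48 hours before the viability readout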); settings: CellTiter-Glo ATP luminescence
[5] = viability loss in pontine glioma line – cell-based, SU-DIPG-XIII, MIPE5.0, CellTiter-Glo, qHTS, dose response (AID 1347064; cut-off not given, nearly all actives have AC50 up to about 23 µM;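 also: cells exposed to compound for 48 hours before the viability read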); settings: CellTiter-Glo ATP luminescence
[6] = viability loss in pontine glioma line – cell-based, SU-DIPG-XXV, MIPE5.0, CellTiter-Glo, qHTS, dose response (AID 1347065; cut-off not given, nearly all actives have AC50 up to about 26 µM;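 also: cells exposed to compound for 48 hours before ATP readout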); settings: CellTiter-Glo ATP luminescence
[7] = growth inhibition of DIPG cells – cell-based, MIPE4.0 library, CellTiter-Glo luminescence, qHTS (AID 1347066; cut-off not given, nearly all actives have AC50 up to about 30 µM;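 also: cells exposed to compound for 48 hours before readout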); settings: SU-DIPG-VI viability, CellTiter-Glo ATP luminescence
[8] = JHH-DIPG-1 glioma cell viability, MIPE5.0 library, CellTiter-Glo luminescence, qHTS (AID 1347067; cut-off not given, nearly all actives have AC50 up to about 26 µM;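 also: cells exposed to compound for 48 hours before readout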); settings: JHH-DIPG-1 glioma viability, CellTiter-Glo ATP luminescence
[9] = viability loss with induced miR-34 in A549 – imaging, A549 dox-inducible miR-34, nuclei and caspase counts, primary screen (AID 1347080;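 active = compounds whose cell count with miR-34 switched on is under 0.7 times the count with it off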); settings: A549 miR-34 inducible, Hoechst nuclei count, 48 h
[10] = compounds altering HSF1 focus formation in cells – imaging, Selleck Cancer Library (AID 1347162; in the data active = plate-normalised HSF1 focus index below about 0.46); settings: human cells, HSF1 nuclear foci imaging, at 10 µM; SSMD: measured here: HSF1 foci SSMD mean; cell count: measured here: cell number; plate-normalised HSF1 focus index: stronger effect = lower value
[11] = MELAS cybrid and Rieske KO viability enhancers – cell-based, MELAS cybrids, Rieske KO mouse fibroblasts, CellTiter-Glo, primary screen (AID 1508586;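 active = mean z-score across replicates of 1.96 or higher in either the MELAS or the Rieske mutant cell line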;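 also: z relative to plate mean and SD of compound and empty wells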); settings: low glucose
[12] = drug combination growth inhibition, ovarian cancer – cell-based, oncology-focused library, rucaparib conditional, profiling panel (AID 1508598); settings: patient-derived ovarian cancer cells, CellTiter-Glo viability, 144 h, stronger effect = lower value
[13] = stronger effect = lower value, cell number ratio, induced over uninduced
[14] = measured here: relative caspase fold change +Dox/-Dox
[15] = measured here: total cells with miR-34 induction, stronger effect = lower value
[16] = measured here: total cells without miR-34 induction
[17] = MELAS cybrid survival, CellTiter-Glo 48 h, stronger effect = higher value
[18] = Rieske KO mouse fibroblast survival, CellTiter-Glo 72 h
[19] = at 0.000305 µM, OCI-C5x cells, with rucaparib 10 µM, 100% = cells with rucaparib alone
[20] = at 0.000305 µM, OCI-C5x cells, without rucaparib
[21] = at 0.000305 µM, OCI-P5x cells, with rucaparib 20 µM, 100% = cells with rucaparib alone
[22] = at 0.000305 µM, OCI-P5x cells, without rucaparib
[23] = at 0.00122 µM, OCI-C5x cells, with rucaparib 10 µM, 100% = cells with rucaparib alone
[24] = at 0.00122 µM, OCI-C5x cells, without rucaparib
[25] = at 0.00122 µM, OCI-P5x cells, with rucaparib 20 µM, 100% = cells with rucaparib alone
[26] = at 0.00122 µM, OCI-P5x cells, without rucaparib
[27] = at 0.00488 µM, OCI-C5x cells, with rucaparib 10 µM, 100% = cells with rucaparib alone
[28] = at 0.00488 µM, OCI-C5x cells, without rucaparib
[29] = at 0.00488 µM, OCI-P5x cells, with rucaparib 20 µM, 100% = cells with rucaparib alone
[30] = at 0.00488 µM, OCI-P5x cells, without rucaparib
[31] = at 0.0195 µM, OCI-C5x cells, with rucaparib 10 µM, 100% = cells with rucaparib alone
[32] = at 0.0195 µM, OCI-C5x cells, without rucaparib
[33] = at 0.0195 µM, OCI-P5x cells, with rucaparib 20 µM, 100% = cells with rucaparib alone
[34] = at 0.0195 µM, OCI-P5x cells, without rucaparib
[35] = at 0.0781 µM, OCI-C5x cells, with rucaparib 10 µM, 100% = cells with rucaparib alone
[36] = at 0.0781 µM, OCI-C5x cells, without rucaparib
[37] = at 0.0781 µM, OCI-P5x cells, with rucaparib 20 µM, 100% = cells with rucaparib alone
[38] = at 0.0781 µM, OCI-P5x cells, without rucaparib
[39] = at 0.313 µM, OCI-C5x cells, with rucaparib 10 µM, 100% = cells with rucaparib alone
[40] = at 0.313 µM, OCI-C5x cells, without rucaparib
[41] = at 0.313 µM, OCI-P5x cells, with rucaparib 20 µM, 100% = cells with rucaparib alone
[42] = at 0.313 µM, OCI-P5x cells, without rucaparib
[43] = at 1.25 µM, OCI-C5x cells, with rucaparib 10 µM, 100% = cells with rucaparib alone
[44] = at 1.25 µM, OCI-C5x cells, without rucaparib
[45] = at 1.25 µM, OCI-P5x cells, with rucaparib 20 µM, 100% = cells with rucaparib alone
[46] = at 1.25 µM, OCI-P5x cells, without rucaparib
[47] = at 5 µM, OCI-C5x cells, with rucaparib 10 µM, 100% = cells with rucaparib alone
[48] = at 5 µM, OCI-C5x cells, without rucaparib
[49] = at 5 µM, OCI-P5x cells, with rucaparib 20 µM, 100% = cells with rucaparib alone
[50] = at 5 µM, OCI-P5x cells, without rucaparib

Oc1cccc(-c2nc(N3CCOCC3)c3oc4ncccc4c3n2)c1
0.551 and 1.05: fold change [9, 14]
inactive: fold change [9, 13] 1.06 and 0.903 | plate-normalised HSF1 focus index [10] 0.749 | viability [12, 19] 109% | viability [12, 20] 110% | viability [12, 21] 120% | viability [12, 22] 103% | viability [12, 23] 109% | viability [12, 24] 104% | viability [12, 25] 117% | viability [12, 29] 106% | viability [12, 30] 103% | viability [12, 33] 113% | viability [12, 34] 100% | viability [12, 35] 103% | viability [12, 36] 107% | viability [12, 39] 123% | viability [12, 40] 114%
-0.00105: z-score [11, 18]
2320 and 1430: cell count [9, 15]
active: AC50 [1] 0.525 µM | AC50 [2] 1.21 µM | AC50 [3] 0.215 µM | AC50 [4] 0.0429 µM | AC50 [5] 0.332 µM | AC50 [6] 0.186 µM | AC50 [7] 3.82 µM | AC50 [8] 5.25 µM | z-score [11, 17] 2.46 | viability [12, 26] 98.5% | viability [12, 27] 75.7% | viability [12, 28] 93.3% | viability [12, 31] 79.3% | viability [12, 32] 72.3% | viability [12, 37] 97.5% | viability [12, 38] 96.9% | viability [12, 41] 73.1% | viability [12, 42] 95.8% | viability [12, 43] 78.6% | viability [12, 44] 86.7% | viability [12, 45] 45.8% | viability [12, 46] 65.7% | viability [12, 47] 60.3% | viability [12, 48] 69.5% | viability [12, 49] 40.3% | viability [12, 50] 48.6%
-4.03: SSMD [10]
7310: cell count [10]
2190 and 1580: cell count [9, 16]

Nc1ccc(C(=O)Nc2cccc(-c3nc(N4CCOCC4)c4oc5ncccc5c4n3)c2)cn1
active: AC50 [1] 4.68 µM | AC50 [2] 18.7 µM | AC50 [3] 16.6 µM | AC50 [4] 16.6 µM | AC50 [5] 8.33 µM | AC50 [6] 2.09 µM | AC50 [7] 11.8 µM | AC50 [8] 8.33 µM | z-score [11, 17] 3.1 | viability [12, 21] 83.5% | viability [12, 22] 86.3% | viability [12, 25] 68.8% | viability [12, 26] 85.2% | viability [12, 29] 71.1% | viability [12, 30] 81% | viability [12, 33] 56.8% | viability [12, 34] 74.2% | viability [12, 49] 80% | viability [12, 50] 78.9%
6980: cell count [10]
-0.394: SSMD [10]
inactive: fold change [9, 13] 1.02 | plate-normalised HSF1 focus index [10] 0.989 | viability [12, 19] 106% | viability [12, 20] 111% | viability [12, 23] 106% | viability [12, 24] 107% | viability [12, 27] 105% | viability [12, 28] 108% | viability [12, 31] 115% | viability [12, 32] 112% | viability [12, 35] 122% | viability [12, 36] 117% | viability [12, 37] 114% | viability [12, 38] 117% | viability [12, 39] 147% | viability [12, 40] 131% | viability [12, 41] 109% | viability [12, 42] 119% | viability [12, 43] 150% | viability [12, 44] 151% | viability [12, 45] 111% | viability [12, 46] 107% | viability [12, 47] 178% | viability [12, 48] 138%
-2.85: z-score [11, 18]
2410: cell count [9, 15]
0.903: fold change [9, 14]
2370: cell count [9, 16]
